The results in this text go back to publication PMC7862700, “An all-to-all approach to the identification of sequence-specific readers for epigenetic DNA modifications on cytosine”.

What all share (experiment): DAPPL (digital affinity profiling via proximity ligation, sequencing); 10 mM Tris-HCl pH 7.5, 50 mM NaCl, 1 mM DTT, 4% glycerol, room temperature, 30 min; GST-TFs on glutathione beads, 16-mer random dsDNA library, 0.1% formaldehyde crosslink after washing; high values mean tight binding
One assay concerns the target T1, FEV (Homo sapiens, UniProt Q99581 1-238).
T1 sequence: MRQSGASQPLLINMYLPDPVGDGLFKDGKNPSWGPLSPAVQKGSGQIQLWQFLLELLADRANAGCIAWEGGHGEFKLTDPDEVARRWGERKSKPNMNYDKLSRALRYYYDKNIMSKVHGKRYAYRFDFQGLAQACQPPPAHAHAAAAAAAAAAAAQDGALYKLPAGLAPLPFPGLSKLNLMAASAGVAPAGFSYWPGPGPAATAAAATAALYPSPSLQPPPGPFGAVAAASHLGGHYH
As to conditions: protein: recombinant; tags: N-terminal GST; dsDNA, one strand shown. Summed up:
(§1)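 Pools of DNA-barcoded human transcription factors, expressed in yeast as GST fusions on glutathione beads and combined with a tag-only sample, were incubated with 200 nmole of a 16-mer random double-stranded DNA library. Incubation took 30 min at room temperature in Tris/NaCl/DTT/glycerol buffer and was followed by washing, 0.1% formaldehyde crosslinking, proximity ligation (BsaI/T4 ligase, 1 h, 37 °C), PCR amplification and sequencing on an Illumina NextSeq500. Binding signal is the ratio of a hexamer's read frequency for a factor to its frequency for the tag-only sample.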

The next assay deals with ETV5 (Homo sapiens, UniProt P41161 1-510). As to conditions: protein: recombinant; tags: N-terminal GST; dsDNA, one strand shown. Summed up: as §1
ETV5, sequence (P41161 whole entry): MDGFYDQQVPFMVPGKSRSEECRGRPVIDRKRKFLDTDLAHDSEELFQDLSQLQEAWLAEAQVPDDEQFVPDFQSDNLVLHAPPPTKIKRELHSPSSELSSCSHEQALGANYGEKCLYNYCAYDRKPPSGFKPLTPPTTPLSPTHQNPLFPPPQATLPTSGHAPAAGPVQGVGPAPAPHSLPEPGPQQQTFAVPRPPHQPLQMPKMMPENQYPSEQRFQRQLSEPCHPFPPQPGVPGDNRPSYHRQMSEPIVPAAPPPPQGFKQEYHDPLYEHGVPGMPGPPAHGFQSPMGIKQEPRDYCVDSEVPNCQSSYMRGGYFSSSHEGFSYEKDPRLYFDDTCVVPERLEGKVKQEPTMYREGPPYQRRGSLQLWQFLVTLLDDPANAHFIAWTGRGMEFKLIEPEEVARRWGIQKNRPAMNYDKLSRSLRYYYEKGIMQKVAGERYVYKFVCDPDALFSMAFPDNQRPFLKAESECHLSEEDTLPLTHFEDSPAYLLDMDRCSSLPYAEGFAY
The target in the next assay is HSF1 (Homo sapiens, UniProt Q00613 1-529). The settings on record: protein: recombinant; tags: N-terminal GST; chain copies: 3; dsDNA, one strand shown. Summed up: as §1
HSF1, sequence (Q00613 whole entry): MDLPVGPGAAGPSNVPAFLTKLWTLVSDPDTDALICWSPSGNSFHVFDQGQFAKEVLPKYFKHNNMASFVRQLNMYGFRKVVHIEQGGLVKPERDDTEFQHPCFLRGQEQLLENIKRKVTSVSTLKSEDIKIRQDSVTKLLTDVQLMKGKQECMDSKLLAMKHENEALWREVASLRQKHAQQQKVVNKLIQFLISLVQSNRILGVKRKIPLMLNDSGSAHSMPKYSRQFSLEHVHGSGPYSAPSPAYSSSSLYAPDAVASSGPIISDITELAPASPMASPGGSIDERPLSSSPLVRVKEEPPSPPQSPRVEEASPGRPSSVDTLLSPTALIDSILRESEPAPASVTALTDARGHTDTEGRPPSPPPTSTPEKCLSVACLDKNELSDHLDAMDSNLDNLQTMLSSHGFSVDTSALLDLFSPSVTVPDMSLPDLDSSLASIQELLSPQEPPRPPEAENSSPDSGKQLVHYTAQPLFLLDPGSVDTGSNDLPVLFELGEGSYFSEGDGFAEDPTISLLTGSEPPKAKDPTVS
Another assay has as its target T2, SPIC (Homo sapiens, UniProt Q8N5J4 1-248).
T2 sequence: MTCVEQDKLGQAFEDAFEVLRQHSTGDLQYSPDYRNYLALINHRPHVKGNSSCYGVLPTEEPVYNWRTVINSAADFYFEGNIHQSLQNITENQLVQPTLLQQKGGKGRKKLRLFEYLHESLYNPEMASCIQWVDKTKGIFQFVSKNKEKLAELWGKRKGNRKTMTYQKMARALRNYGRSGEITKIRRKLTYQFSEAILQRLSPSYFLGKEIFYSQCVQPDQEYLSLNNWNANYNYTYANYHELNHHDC
As to conditions: protein: recombinant; tags: N-terminal GST; dsDNA, one strand shown. Summed up: as §1

The target of another assay is ELF4 (Homo sapiens, UniProt Q99607 1-663). As to conditions: protein: recombinant; tags: N-terminal GST; dsDNA, one strand shown. The essentials:
as §1

The target of another assay is T3, ELK4 (Homo sapiens, UniProt P28324-2 1-405).
T3 sequence: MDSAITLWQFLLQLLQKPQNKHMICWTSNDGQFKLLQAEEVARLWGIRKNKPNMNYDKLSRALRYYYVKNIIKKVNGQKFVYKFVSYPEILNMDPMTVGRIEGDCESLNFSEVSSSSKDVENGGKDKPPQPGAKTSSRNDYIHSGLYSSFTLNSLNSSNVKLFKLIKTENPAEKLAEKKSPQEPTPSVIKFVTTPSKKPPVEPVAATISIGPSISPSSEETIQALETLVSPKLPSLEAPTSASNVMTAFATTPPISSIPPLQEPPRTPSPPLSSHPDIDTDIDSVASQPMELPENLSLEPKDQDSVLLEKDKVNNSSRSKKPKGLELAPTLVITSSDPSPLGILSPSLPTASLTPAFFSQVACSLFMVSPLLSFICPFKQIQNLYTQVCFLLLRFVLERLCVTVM
The settings on record: protein: recombinant; tags: N-terminal GST; dsDNA, one strand shown. Summed up: as §1

The next assay has as its target T4, ETV2 (Homo sapiens, UniProt O00321 1-342).
T4 sequence: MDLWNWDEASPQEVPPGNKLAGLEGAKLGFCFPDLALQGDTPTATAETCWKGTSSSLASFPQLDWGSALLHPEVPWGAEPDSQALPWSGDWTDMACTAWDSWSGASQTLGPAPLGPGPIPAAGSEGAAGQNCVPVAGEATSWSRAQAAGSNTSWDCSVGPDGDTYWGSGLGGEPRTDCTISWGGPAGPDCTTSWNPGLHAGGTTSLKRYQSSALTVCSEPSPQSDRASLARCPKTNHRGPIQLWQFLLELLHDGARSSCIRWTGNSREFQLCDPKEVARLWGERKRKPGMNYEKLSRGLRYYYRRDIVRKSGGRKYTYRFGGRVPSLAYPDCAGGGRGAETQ
As to conditions: protein: recombinant; tags: N-terminal GST; dsDNA, one strand shown. Summed up:
as §1

For another assay, the target named is T5, ELF3 (Homo sapiens, UniProt P78545 1-371).
T5 sequence: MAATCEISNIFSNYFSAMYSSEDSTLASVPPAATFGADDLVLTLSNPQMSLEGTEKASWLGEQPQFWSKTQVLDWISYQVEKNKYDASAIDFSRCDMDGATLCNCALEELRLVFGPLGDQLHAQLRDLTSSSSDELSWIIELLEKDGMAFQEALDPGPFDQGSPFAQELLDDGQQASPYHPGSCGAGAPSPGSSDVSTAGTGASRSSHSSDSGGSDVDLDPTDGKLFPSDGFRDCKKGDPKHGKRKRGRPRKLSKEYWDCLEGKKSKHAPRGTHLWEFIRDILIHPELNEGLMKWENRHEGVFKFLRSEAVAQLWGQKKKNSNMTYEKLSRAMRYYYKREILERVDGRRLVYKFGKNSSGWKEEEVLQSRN
As to conditions: protein: recombinant; tags: N-terminal GST; dsDNA, one strand shown. The essentials:
as §1

The target of another assay is CRX (Homo sapiens, UniProt O43186 1-299). As to conditions: protein: recombinant; tags: N-terminal GST; dsDNA, one strand shown. The essentials: as §1
CRX, sequence (O43186 whole entry): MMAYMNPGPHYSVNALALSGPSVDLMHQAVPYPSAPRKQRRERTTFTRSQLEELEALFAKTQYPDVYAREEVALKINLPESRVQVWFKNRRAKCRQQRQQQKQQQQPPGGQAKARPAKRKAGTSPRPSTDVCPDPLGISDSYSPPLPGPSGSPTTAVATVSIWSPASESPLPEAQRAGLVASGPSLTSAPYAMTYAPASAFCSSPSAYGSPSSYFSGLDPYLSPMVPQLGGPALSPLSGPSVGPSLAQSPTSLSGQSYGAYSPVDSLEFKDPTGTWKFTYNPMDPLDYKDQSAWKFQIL
Another assay concerns the target ETV1 (Homo sapiens, UniProt P50549 1-477). As to conditions: protein: recombinant; tags: N-terminal GST; dsDNA, one strand shown. The essentials: as §1
The target in another assay is T6, ERF (Homo sapiens, UniProt P50548 1-548).
T6 sequence: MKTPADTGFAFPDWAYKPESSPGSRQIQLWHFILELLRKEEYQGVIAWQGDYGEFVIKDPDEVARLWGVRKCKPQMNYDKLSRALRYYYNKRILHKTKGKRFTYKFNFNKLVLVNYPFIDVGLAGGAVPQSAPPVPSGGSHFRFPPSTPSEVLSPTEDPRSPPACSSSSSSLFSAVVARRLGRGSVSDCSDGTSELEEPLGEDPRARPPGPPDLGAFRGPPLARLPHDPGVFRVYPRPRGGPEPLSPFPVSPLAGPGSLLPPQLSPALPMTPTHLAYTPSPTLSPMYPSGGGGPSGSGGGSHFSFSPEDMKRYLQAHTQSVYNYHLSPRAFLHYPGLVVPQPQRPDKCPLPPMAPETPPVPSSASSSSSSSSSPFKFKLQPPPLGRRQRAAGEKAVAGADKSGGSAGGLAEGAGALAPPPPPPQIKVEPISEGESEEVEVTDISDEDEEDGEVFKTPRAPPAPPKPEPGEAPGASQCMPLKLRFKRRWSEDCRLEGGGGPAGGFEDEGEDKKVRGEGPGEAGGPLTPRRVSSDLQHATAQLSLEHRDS
As to conditions: protein: recombinant; tags: N-terminal GST; dsDNA, one strand shown. The essentials: as §1

A further assay concerns the target T7, ETV3L (Homo sapiens, UniProt Q6ZN32 1-361).
T7 sequence: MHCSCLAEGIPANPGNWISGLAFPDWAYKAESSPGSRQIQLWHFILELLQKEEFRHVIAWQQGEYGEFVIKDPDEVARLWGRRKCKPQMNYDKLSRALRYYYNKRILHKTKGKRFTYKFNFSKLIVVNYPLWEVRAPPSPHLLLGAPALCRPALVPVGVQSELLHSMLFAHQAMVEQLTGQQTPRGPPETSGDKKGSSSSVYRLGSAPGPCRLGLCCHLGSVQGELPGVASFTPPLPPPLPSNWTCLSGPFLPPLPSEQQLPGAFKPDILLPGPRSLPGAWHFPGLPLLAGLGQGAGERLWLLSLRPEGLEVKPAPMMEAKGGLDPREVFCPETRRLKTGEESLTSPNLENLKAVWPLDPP
The settings on record: protein: recombinant; tags: N-terminal GST; dsDNA, one strand shown. Summed up:
as §1

The target of a further assay is T8, ETS2 (Homo sapiens, UniProt P15036 1-469).
T8 sequence: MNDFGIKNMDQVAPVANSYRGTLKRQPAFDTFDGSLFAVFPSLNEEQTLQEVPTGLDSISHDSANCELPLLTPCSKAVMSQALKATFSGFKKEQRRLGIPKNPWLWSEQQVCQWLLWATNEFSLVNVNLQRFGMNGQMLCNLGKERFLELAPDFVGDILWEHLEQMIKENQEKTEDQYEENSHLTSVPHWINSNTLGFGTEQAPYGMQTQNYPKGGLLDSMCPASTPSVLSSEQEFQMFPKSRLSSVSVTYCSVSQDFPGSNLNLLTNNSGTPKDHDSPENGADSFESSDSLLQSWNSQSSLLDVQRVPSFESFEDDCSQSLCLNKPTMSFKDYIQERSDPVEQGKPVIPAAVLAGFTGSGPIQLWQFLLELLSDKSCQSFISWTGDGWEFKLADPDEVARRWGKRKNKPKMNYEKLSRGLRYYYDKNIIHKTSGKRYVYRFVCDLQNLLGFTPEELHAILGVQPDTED
The settings on record: protein: recombinant; tags: N-terminal GST; dsDNA, one strand shown. The essentials: as §1

A further assay addresses T9, SPDEF (Homo sapiens, UniProt O95238 1-335).
T9 sequence: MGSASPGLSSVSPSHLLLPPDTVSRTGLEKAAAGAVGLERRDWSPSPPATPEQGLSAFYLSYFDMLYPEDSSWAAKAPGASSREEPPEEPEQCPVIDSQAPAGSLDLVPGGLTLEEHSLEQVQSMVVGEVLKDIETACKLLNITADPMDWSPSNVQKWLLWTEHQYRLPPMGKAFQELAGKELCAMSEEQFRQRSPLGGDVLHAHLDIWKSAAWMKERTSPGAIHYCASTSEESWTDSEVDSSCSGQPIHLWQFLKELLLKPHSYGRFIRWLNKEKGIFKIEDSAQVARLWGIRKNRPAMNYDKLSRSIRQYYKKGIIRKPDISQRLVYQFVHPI
As to conditions: protein: recombinant; tags: N-terminal GST; dsDNA, one strand shown. The essentials: as §1

The next assay concerns the target T10, ETV7 (Homo sapiens, UniProt Q9Y603 1-341).
T10 sequence: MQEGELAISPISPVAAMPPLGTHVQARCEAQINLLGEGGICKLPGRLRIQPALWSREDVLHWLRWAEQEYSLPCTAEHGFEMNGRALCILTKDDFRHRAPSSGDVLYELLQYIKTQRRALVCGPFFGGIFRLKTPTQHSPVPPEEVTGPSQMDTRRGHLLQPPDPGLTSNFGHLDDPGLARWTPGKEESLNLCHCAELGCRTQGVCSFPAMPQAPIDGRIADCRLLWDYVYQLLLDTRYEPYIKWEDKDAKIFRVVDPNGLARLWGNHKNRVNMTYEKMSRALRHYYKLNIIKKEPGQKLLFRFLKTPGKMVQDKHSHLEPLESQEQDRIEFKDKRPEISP
As to conditions: protein: recombinant; tags: N-terminal GST; dsDNA, one strand shown. Summed up: as §1

A further assay addresses T11, ELF5 (Homo sapiens, UniProt Q9UKW6-2 1-255).
T11 sequence: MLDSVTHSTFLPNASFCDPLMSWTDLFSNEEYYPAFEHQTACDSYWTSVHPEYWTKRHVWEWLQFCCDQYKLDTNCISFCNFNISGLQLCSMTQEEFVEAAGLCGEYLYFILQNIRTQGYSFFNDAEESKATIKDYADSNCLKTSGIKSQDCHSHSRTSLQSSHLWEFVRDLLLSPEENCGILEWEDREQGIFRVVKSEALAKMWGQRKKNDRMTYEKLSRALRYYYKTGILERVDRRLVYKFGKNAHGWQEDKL
The settings on record: protein: recombinant; tags: N-terminal GST; dsDNA, one strand shown. Summed up: as §1

For the next assay, the target named is T12, ETV3 (Homo sapiens, UniProt P41162-2 1-143).
T12 sequence: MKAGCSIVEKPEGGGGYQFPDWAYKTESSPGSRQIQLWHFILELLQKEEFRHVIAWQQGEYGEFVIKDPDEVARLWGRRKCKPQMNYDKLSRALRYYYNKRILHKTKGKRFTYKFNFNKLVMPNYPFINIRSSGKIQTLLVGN
The settings on record: protein: recombinant; tags: N-terminal GST; dsDNA, one strand shown. The essentials: as §1

In the next assay the target is ETV6 (Homo sapiens, UniProt P41212 1-452). The settings on record: protein: recombinant; tags: N-terminal GST; dsDNA, one strand shown. Summed up: as §1
ETV6, sequence (P41212 whole entry): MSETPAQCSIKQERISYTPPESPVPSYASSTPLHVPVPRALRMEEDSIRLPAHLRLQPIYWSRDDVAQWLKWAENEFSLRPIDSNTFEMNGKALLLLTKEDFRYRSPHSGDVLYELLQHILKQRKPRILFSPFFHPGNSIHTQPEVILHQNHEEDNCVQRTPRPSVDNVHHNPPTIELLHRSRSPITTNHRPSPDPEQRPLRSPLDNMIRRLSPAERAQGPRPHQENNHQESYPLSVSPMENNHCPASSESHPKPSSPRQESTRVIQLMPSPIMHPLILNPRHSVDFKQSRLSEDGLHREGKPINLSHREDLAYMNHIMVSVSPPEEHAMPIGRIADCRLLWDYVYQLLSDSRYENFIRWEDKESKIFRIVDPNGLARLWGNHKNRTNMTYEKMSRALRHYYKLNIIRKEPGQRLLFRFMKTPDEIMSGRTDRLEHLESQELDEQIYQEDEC

ETV1, sequence (P50549 whole entry): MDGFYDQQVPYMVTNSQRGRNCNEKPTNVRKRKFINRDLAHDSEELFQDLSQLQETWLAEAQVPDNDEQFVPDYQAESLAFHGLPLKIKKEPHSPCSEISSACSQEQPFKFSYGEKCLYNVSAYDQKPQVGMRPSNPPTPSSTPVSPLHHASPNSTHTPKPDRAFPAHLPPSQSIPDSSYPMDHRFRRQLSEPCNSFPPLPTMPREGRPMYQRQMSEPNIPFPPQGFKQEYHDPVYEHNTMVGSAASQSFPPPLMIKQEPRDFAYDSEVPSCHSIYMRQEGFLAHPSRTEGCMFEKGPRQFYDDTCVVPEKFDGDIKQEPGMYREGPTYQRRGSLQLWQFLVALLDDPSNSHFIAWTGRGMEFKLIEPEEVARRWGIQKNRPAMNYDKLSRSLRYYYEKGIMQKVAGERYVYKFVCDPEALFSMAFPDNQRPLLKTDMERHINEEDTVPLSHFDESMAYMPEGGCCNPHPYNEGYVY
ELF4, sequence (Q99607 whole entry): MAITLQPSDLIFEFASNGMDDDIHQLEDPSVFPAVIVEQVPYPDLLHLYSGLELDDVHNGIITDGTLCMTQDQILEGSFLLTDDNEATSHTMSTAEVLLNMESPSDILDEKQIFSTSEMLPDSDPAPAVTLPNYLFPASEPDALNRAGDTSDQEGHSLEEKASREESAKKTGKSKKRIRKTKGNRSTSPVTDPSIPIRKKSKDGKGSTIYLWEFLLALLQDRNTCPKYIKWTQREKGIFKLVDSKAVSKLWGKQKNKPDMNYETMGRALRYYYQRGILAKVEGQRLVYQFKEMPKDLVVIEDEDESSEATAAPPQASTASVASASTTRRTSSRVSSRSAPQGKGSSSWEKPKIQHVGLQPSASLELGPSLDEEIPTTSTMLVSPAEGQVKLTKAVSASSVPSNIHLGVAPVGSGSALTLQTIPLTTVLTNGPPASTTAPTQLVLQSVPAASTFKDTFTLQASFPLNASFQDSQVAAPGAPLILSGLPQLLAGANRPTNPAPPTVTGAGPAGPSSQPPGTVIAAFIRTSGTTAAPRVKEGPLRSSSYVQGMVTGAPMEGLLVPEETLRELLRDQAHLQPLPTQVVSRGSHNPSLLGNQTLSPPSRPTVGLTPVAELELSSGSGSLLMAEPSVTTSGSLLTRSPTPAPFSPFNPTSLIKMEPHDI

Regarding TTGAAA, the binding signal in the assay with FEV is 1.13 fold enrichment (6-mer frequency, TF over GST control); in the assay with ETV5, 1.18 fold enrichment (6-mer frequency, TF over GST control); in the assay with HSF1, 1.24 fold enrichment (6-mer frequency, TF over GST control); with SPIC it was 1.15 fold enrichment (6-mer frequency, TF over GST control); with ELF4 it was 1.21 fold enrichment (6-mer frequency, TF over GST control); with ELK4 it was 1.18 fold enrichment (6-mer frequency, TF over GST control). The binding signal is 1.28 fold enrichment (6-mer frequency, TF over GST control) with ETV2; 1.13 fold enrichment (6-mer frequency, TF over GST control) with ELF3; 1.24 fold enrichment (6-mer frequency, TF over GST control) with CRX; 1.16 fold enrichment (6-mer frequency, TF over GST control) with ETV1; 1.13 fold enrichment (6-mer frequency, TF over GST control) with ERF; 1.23 fold enrichment (6-mer frequency, TF over GST control) in the assay with ETV3L. Also, the binding signal is 1.24 fold enrichment (6-mer frequency, TF over GST control) in the assay with ETS2; 1.07 fold enrichment (6-mer frequency, TF over GST control) with SPDEF; 1.19 fold enrichment (6-mer frequency, TF over GST control) with ETV7; 1.03 fold enrichment (6-mer frequency, TF over GST control) with ELF5; 1.17 fold enrichment (6-mer frequency, TF over GST control) with ETV3; 1.09 fold enrichment (6-mer frequency, TF over GST control) with ETV6.
